MPTP block – inhibitors of mitochondrial permeability transition pore; isolated mouse mitochondria, Ca2+ swelling absorbance, 30 min; inhibition, % at 10 µM; hit rate 1.4% among 360,000;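 active = inhibition of 50% or more, scaled per plate between neutral and stimulator controls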;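 note: 0% = DMSO wells given calcium and 100% = 1 mM EGTA wells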
Beta apoptosis – beta cell apoptosis inhibition. INS-1E cytokine-induced death, ATP luminescence, 48 h; percent of positive-control rescue, neutral wells zero. protection from apoptosis, % (no concentration beside the values). hit rate 0.8% among 300,000. AID 435005;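 active = Every replicate reaches about 75%, or at least half do and their mean reaches it too, limit read from the data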;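 note: 0% = cytokine-treated negative control wells and 100% = positive control rescue; higher means more ATP so stronger rescue from cytokine killing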
NR3A LBD binder – NR3A (human) ligand-binding domain modulation; hit rate 2.5% among 340,000; NR3A LBD differential scanning fluorimetry, Tm shift; 0% = protein alone, 100% = glycine-bound protein; Tm shift relative to glycine control, % at 25 µM; AID 1259313;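 active = melting temperature shift of at least 10% of the positive control shift, at one fixed dose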
Mdm2 MdmX PPI – inhibitors of human Mdm2/MdmX interaction; O15151+Q00987; SaOS-2 split-luciferase Mdm2/MdmX complementation, luminescence; inhibition, % at 8 µM; hit rate 3% among 330,000; AID 485346;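 active = inhibition of at least 50% at 8 µM in the primary screen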
Target sequence (O15151 whole entry, looked up): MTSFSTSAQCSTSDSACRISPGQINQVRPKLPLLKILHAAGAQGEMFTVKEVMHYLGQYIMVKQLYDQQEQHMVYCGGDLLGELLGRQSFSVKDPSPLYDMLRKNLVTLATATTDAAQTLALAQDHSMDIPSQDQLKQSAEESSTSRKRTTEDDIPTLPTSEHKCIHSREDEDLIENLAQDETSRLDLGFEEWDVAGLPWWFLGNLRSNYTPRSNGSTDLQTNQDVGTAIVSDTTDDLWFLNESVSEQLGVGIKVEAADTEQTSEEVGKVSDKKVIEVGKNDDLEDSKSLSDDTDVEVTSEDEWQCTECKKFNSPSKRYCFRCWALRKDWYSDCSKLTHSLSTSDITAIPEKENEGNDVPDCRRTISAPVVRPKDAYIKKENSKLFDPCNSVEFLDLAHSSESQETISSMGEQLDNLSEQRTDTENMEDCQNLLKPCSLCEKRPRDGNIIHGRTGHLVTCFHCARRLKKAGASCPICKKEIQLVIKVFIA
Target sequence (Q00987 whole entry, looked up): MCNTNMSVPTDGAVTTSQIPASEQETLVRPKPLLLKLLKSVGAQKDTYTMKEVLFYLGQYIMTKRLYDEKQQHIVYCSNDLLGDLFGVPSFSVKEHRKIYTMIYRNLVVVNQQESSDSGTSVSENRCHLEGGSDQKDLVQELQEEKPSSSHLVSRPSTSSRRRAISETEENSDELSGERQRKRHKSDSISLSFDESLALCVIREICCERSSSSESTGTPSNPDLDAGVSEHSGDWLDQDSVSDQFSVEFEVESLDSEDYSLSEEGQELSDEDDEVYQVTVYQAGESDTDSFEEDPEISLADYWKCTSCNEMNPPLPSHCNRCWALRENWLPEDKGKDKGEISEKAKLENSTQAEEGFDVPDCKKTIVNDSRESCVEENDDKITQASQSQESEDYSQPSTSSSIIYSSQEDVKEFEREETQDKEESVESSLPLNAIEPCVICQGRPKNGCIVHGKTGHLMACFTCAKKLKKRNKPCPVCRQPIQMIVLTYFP
CSC inhib – blocks cancer stem cells. AID 2717. cancer stem cell-like cells viability, luminescence. hit rate 1.1% among 300,000. inhibition, % at 7.5 µM; in the data active = inhibition above about 75%; tested in HMLE shEcad cells
Gli-Sufu block – antagonists of Gli-Sufu signaling | Sufu-KO-LIGHT fibroblasts, Gli luciferase reporter luminescence | inhibition, % at 5 µM | hit rate 0.74% among 340,000 | AID 588413;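 active = inhibition above about 55%, limit read from the data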;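 note: 0% = DMSO-treated cells and 100% = wells with medium but no cells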
The depositor's hits bear a star; ? = inconclusive; · = not tested or not shown. Shown are actives, neighbours in structure and some others; about 6.6% of the full set was active somewhere.

SMILES	MPTP block	Beta apoptosis	NR3A LBD binder	Mdm2 MdmX PPI	CSC inhib	Gli-Sufu block
Cc1onc(C(=O)NC2CCCCC2)c1[N+](=O)[O-]	-1	-9	0	8	-16	22
O=C1NC(NS(=O)(=O)c2ccccc2)(C(F)(F)F)C(=O)N1c1ccc(F)cc1 (stereo unspecified)	0	3	16*	-17	-10	0
CCCCC(=O)NC(c1ccco1)c1c(O)ccc2ccccc12 (stereo unspecified)	0	1	1	22	-22	-6
Cc1ccc(OCC(=O)Nc2ccc(S(=O)(=O)N(C)C3CCN(C)CC3)cc2)c(C)c1	-1	11	4	23	48	11
Cc1cc(C)c(S(=O)(=O)/N=C2\C=CC(=O)C(Cl)=C2)c(C)c1	0	-5	12*	4	8	-4
O=C(COc1ccccc1)N=C1SC2CS(=O)(=O)CC2N1c1ccc(F)cc1F (stereo unspecified)	-1	5	-3	3	2	-9
Cc1ccccc1-c1nc(CS(=O)(=O)CC(=O)N2CCCCC2)c(C)o1	-2	-6	-3	20	-8	4
COc1ccc(CCNC(=O)CSc2nnc(Cn3c(=O)sc4ccccc43)n2C)cc1OC	-2	·	11*	-6	-12	5
Cc1c(C)c2c(OCC(=O)NCc3ccccn3)cc3c(c2oc1=O)CCC(C)(C)O3	0	8	-5	9	6	6
CC(CNc1ccc(Cl)cc1)(CNc1ccc(Cl)cc1)[N+](=O)[O-]	39	·	25*	·	·	3
O=C(NC12CC3CC(CC(C3)C1)C2)c1cc([N+](=O)[O-])ccc1N1CCOCC1	-1	5	13*	20	19	2
O=C(Nc1ccon1)c1ccc(OC2CCCC2)cc1	9	-4	23*	-194	-4	-79
CN1/C(=C\C(=O)C[n+]2cccc(C(N)=O)c2)C(C)(C)c2ccccc21	0	·	1	5	-4	0
CCCC(O)(c1ccc(OC)cc1)C(CN1CCOCC1)c1ccc(Cl)cc1 (stereo unspecified)	-2	5	7	19	14	9
O=C(N/N=C/C=C\c1ccccc1[N+](=O)[O-])c1cc(-c2ccc3ccccc3c2)n[nH]1	11	·	18*	·	·	-9
COC(=O)c1cccc(Nc2cc(C)nc(-c3ccccc3O)n2)c1	16	24	17*	14	?	27
COc1ccc(N2CCOCC2)c(NC(=O)c2ccc(Br)o2)c1	-1	0	13*	43	-15	-2
O=C(O)Cc1cn(-c2ccccc2)nc1-c1ccc(Cl)cc1	0	-2	12*	1	7	9
CC(C)C[C@@H](CN1CCCC1CN1C(=S)NC[C@@H]1Cc1ccc(O)cc1)N1C[C@H](Cc2ccc(O)cc2)N(CC2CCCCCC2)C1=S (stereo partly specified)	4	·	36*	·	·	28
CCC(=O)N1c2ccc(S(=O)(=O)N3CCN(c4ccc([N+](=O)[O-])cc4)CC3)cc2CC1C (stereo unspecified)	5	92*	-1	18	8	58*
Cn1c(=O)c(C(=O)Nc2ccccc2S(N)(=O)=O)c(O)c2ccccc21	0	4	-1	-16	-6	-19
COc1ccc2nc(Nc3nc4cc5c(cc4s3)OCO5)sc2c1	2	6	14*	-2	-2	-14
COc1ccc(CC(=O)Nc2cccc(-c3nnc(-c4ccco4)o3)c2)cc1	0	20	-11	26	19	-21
CN(C)c1ccc(/C=N/NC(=O)CCc2c[nH]c3ccccc23)cc1	3	-6	16*	29	6	-3
Cc1cc(C)nc(-n2ncc3c2CC(c2cccc(Cl)c2)CC3=O)n1 (stereo unspecified)	2	-12	-1	29	81*	9
SMILES	MPTP block	Beta apoptosis	NR3A LBD binder	Mdm2 MdmX PPI	CSC inhib	Gli-Sufu block
COC(=O)c1ccc(NC(=O)COC(=O)COc2cccc3c2OC(C)(C)C3)cc1	1	0	1	3	-7	3
CCCCS(=O)(=O)Nc1ccc2cn[nH]c2c1	-1	-10	1	-7	-11	-1
COc1ccc(NC(=O)c2nc[nH]c2C(=O)N[C@@H](CC(C)C)C(=O)OC(C)(C)C)cc1	2	69	-6	16	133*	-12
Cc1nc(N2CCCCC2)[nH]c(=O)c1CN(C)N=O	3	·	·	·	·	·
O=C(Nc1ccc2c(c1)OCCO2)c1cccs1	1	4	20*	-66	4	-81
CCOC(=O)CS(=O)(=O)c1ccccc1	-1	·	3	9	-6	5
c1ccc2c(c1)nnn1c3ccccc3nc21	·	13	·	-129	13	·
Cc1ccc(NC(=O)c2ccc(-n3cccn3)c([N+](=O)[O-])c2)cc1	8	-7	7	-9	-5	-1
CCOc1ccccc1N=Nc1c(C)[nH]n(C(N)=S)c1=O	2	29	-2	18	-6	15
CC(C)(C)c1cc(NC(=O)c2ccc(OC3CCCC3)cc2)no1	2	34	15*	-6	40	-19
CCn1c(=O)c(C(=O)Nc2nc3ccccc3[nH]2)c(O)c2ccccc21	5	118*	-2	18	67	-18
CCOC(=O)N1CCC(NC(=O)CSCc2nc(-c3ccc(OCC)cc3)oc2C)CC1	-1	-7	1	18	-3	6
CCCC[n+]1ccn(-c2nc3ccccc3nc2[N-]S(=O)(=O)c2ccc(Br)cc2)c1	2	-1	1	34	4	11
COc1ccc2nc(NC(=O)c3ccc([N+](=O)[O-])o3)sc2c1	2	·	2	0	75*	-30
O=C(Nc1cn(-c2ccccc2)nc1-c1ccc(Cl)cc1)c1ccccc1	7	6	7	-7	·	3
O=C(Nc1ccc(O)cc1)c1cc2ccccc2c(=O)s1	2	-3	24*	16	3	-34
O=C(CSc1nnc(CNC(=O)c2c(F)cccc2F)o1)c1ccccc1	0	-10	1	2	10	-10
Cc1ccc(NC(=O)COC(=O)c2ccc(S(=O)(=O)N3CCCC3)cc2)cc1	1	·	2	26	·	-6
O=[N+]([O-])c1cccc(C=NN=C2c3ccccc3-c3ccccc32)c1	4	·	1	·	·	20
COc1ccc(/C=C/C(=O)NCCc2c[nH]c3ccccc23)cc1OC	0	7	-9	11	2	12
CCNC(=O)C1(C)CCCN1Cc1cccc(C(F)(F)F)c1 (stereo unspecified)	0	·	·	·	·	·
CC#CCN1C(=O)N[C@@H](c2ccccc2)C(C(=O)OC)=C1C	0	-4	-1	15	-10	-6
COc1ccc(-c2nnc(SCC(=O)N3c4ccccc4Sc4ccccc43)o2)cc1	1	4	1	35	-4	6
COc1ccc(CNCCc2ccccc2)cc1OCC(N)=O	-2	5	2	4	14	-4
CC(C)(C)n1[nH]c2c3c(ccc2c1=O)C(=O)c1ccccc1C3=O	3	86*	3	40	48	-2
